RAD52 anneal inh = RAD52 (human) annealing inhibition | recombinant RAD52 DNA annealing, FRET fluorescence | AID 651710 | inhibition, % at 18.7 µM | 360,000 tested, 0.46% active | P43351;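 active = every replicate showing at least 50% inhibition; inconclusive = mean inhibition at least 50% but not in every replicate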
Target sequence (P43351 whole entry, looked up): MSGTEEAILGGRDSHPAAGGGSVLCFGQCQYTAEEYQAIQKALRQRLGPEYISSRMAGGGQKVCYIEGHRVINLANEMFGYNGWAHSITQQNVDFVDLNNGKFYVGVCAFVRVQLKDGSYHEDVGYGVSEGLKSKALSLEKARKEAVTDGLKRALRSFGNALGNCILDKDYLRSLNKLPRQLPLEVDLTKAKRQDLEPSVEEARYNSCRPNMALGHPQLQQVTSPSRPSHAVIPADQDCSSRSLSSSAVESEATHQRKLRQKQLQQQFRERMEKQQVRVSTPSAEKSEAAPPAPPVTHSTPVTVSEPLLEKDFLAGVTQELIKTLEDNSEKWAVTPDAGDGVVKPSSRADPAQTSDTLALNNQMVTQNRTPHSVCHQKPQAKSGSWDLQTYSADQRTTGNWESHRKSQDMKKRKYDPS
FGF22 binding = FGF22 (human) thermal shift binding; recombinant FGF22 thermal shift, SYPRO orange fluorescence; percent of sucrose octasulfate shift, DMSO zero; 340,000 tested, 1.5% active; activity (Tm shift, normalised), % at 9.99 µM; Q9HCT0; AID 651658;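 active = mean Tm shift, scaled 0 neutral to 100 positive control, at about 1.3% or above, every replicate too, limit read from the data; inconclusive = no clear call, values can overlap the other calls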
Target sequence (Q9HCT0 whole entry, looked up): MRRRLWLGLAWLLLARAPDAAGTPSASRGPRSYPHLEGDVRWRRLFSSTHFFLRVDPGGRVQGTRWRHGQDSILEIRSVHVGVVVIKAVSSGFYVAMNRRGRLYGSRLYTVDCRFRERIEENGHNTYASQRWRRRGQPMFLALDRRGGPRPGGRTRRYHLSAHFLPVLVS
MLL AF4-AF9 inh = blocks AF4 peptide binding to human AF9. 350,000 tested, 0.47% active. AID 651704. AlphaScreen, biotin-AF4 peptide binding to FLAG-AF9. inhibition, % at 10 µM;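 active = every replicate reaching a set inhibition limit, whatever the replicate mean, cut at about 25% in these data; inconclusive = mean inhibition reaches that limit but some replicates miss it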;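 note: 0% = plate neutral control median and 100% = total signal loss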
DENV2 CPE rescue = protects cells from dengue virus 2 cytopathic effect; DENV2-infected cells, cytopathic effect rescue, plate reader; CPE inhibition, % at 9.99 µM; 350,000 tested, 1.7% active; AID 651640; in the data active = CPE inhibition above about 20%, passing the limit was not always enough; inconclusive = no clear call, values can overlap the other calls; tested in BHK-21 cells;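 note: 0% = median of neutral control wells and 100% = median of positive control wells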
ERAP1 inh = ERAP1 (human) enzyme inhibition. Q9NZ08. recombinant ERAP1, Leu-AMC fluorescence, 60 min. inhibition, % at 10.7 µM. 340,000 tested, 0.15% active. AID 652197;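 active = mean replicate inhibition of at least 30%, or all replicates individually reaching that 30% level; inactive = mean below 30% and not every replicate reaching it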;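 note: 0% = neutral control wells and 100% = L-leucinethiol positive control wells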
* = called active by the depositor; ? = inconclusive; . = not tested or not shown. The list is not random: actives were taken first. Their share in the collection is about 4%.

SMILES | RAD52 anneal inh | FGF22 binding | MLL AF4-AF9 inh | DENV2 CPE rescue | ERAP1 inh
C[C@@H]1CCCCO[C@H](CN(C)Cc2ccncc2)[C@@H](C)CN([C@H](C)CO)C(=O)c2cc(NS(=O)(=O)c3ccccc3)ccc2O1 | 18.3 | 0.6 | -5.5 | 21.3* | -4.1
OC[C@H]1[C@@H](c2ccc(-c3ccc(F)cc3)cc2)[C@@H]2CN(Cc3ccccn3)CCCCN12 | 4.1 | -0.2 | 1.6 | 29.1* | 1.1
COc1cccc(C(=O)NC2CCCN(C3Cc4ccccc4C3)C2)c1OC (stereo not given) | -5.5 | -0.1 | 26.1* | -5.0 | -4.4
CC(C)(C)c1ccc(C(CC(=O)O)NC(=O)C23CC4CC(CC(C4)C2)C3)cc1 (stereo not given) | 2.2 | 0.1 | -0.6 | 0.6 | -2.2
COCCNC(=O)C1(C)CCCN(C(=O)c2ccccc2)C1 (stereo not given) | -1.0 | 0.0 | -3.2 | 32.8* | 5.5
O=C(NC1CCCCC1)N[C@@H]1C=C[C@@H](CC(=O)N2CCOCC2)O[C@@H]1CO | 1.8 | -0.1 | 38.2* | -2.6 | -1.5
C[C@H](NC(=O)[C@H]1[C@H](CO)[C@H]2Cn3c(cccc3=O)[C@@H]1N2Cc1cccnc1)c1ccccc1 | -7.8 | -0.1 | -1.3 | 81.3* | 3.6
CC12CN3CC(C)(CN(C1)C3c1ccc([N+](=O)[O-])o1)C2=O (stereo not given) | 0.3 | 43.6* | -4.1 | 14.6 | -4.5
C[C@H]1CN([C@@H](C)CO)C(=O)c2cc(NC(=O)CCC(F)(F)F)ccc2O[C@@H]1CN(C)C(=O)Nc1cccc2ccccc12 | 2.3 | -0.1 | 0.3 | -9.8 | 0.1
CC(NC(=O)c1ccccc1)C(=O)OCn1nnc2ccccc2c1=O (stereo not given) | -20.4 | -0.2 | -0.5 | 33.2* | -2.3
O=C(C1CCCC1)N1CC2(C1)[C@@H](c1ccccc1)[C@@H](CO)N2C(=O)NC1CCCC1 | 4.8 | . | -1.2 | 4.9 | 1.0
CCS(=O)(=O)Nc1ccc2c(c1)C(=O)N(C)C[C@H](OC)[C@@H](C)CN[C@@H](C)CO2 | -0.3 | 0.1 | -1.2 | 24.7* | 0.3
Cc1c(NC(=O)c2ccc(N(C)S(=O)(=O)c3ccccc3)cc2)c(=O)n(-c2ccccc2)n1C | -10.1 | 43.4* | -1.8 | . | 0.0
CCOc1ccc(NC(=O)c2ccccc2NC(=O)CN2CCCCCC2)cc1 | -5.0 | -0.2 | -0.3 | 11.2 | -0.7
O=C(O)c1c(-c2ccccc2)cnc2ccccc12 | -4.6 | . | -4.9 | 2.7 | -7.1
CC(=O)N1CCC(C(=O)NCCOc2cccc(C)c2)CC1 | -3.6 | -0.4 | 26.4* | -0.4 | -1.8
CNC[C@H]1Oc2ccc(NC(=O)Nc3cccc4ccccc34)cc2CC(=O)N([C@H](C)CO)C[C@@H]1C | 7.0 | 0.1 | 1.6 | -3.0 | -1.5
O=C(C[C@@H]1C[C@@H]2c3cc(NC(=O)Nc4ccc(C(F)(F)F)cc4)ccc3O[C@@H]2[C@H](CO)O1)NC1CCCCC1 | -9.8 | 0.0 | -1.5 | 9.5 | 1.2
COC(=O)c1ccn(Cc2ccccc2Cl)n1 | -13.0 | -0.1 | -1.8 | -5.7 | 9.2
CCCN1C[C@@H](C)[C@@H](OC)CN(C)C(=O)c2cc(NS(=O)(=O)c3cn(C)cn3)ccc2OC[C@H]1C | -0.2 | 0.1 | -0.5 | . | -2.6
O=C(N[C@@H]1CC[C@H](CCNS(=O)(=O)c2ccc(F)cc2)O[C@H]1CO)c1ccccn1 | -11.9 | 0.1 | 0.8 | -2.0 | -3.5
Cc1cc(S(=O)(=O)N2CCCC(C(=O)Nc3ccc(C(=O)O)cc3)C2)ccc1Cl (stereo not given) | -9.4 | 43.3* | -0.8 | -1.5 | -23.6
CC(C)c1ccc(CNC(=O)C(=O)Nc2nccs2)cc1 | -2.9 | 43.5* | -0.3 | 3.0 | -0.5
COc1ccccc1NC(=O)N[C@H]1CC[C@H](CC(=O)N2CCC(Cc3ccccc3)CC2)O[C@H]1CO | 2.5 | -0.5 | -2.2 | 4.2 | -3.2
COc1cccc(CN2CCN(CCCc3ccccc3)C(CCO)C2)c1OC (stereo not given) | -8.0 | -0.2 | 1.3 | -1.6 | -4.2
SMILES | RAD52 anneal inh | FGF22 binding | MLL AF4-AF9 inh | DENV2 CPE rescue | ERAP1 inh
CCNC(=O)OC[C@H]1O[C@H](C#Cc2ccc(C(C)(C)C)cc2)C=C[C@H]1O | -11.3 | 40.9 | -1.9 | 17.9 | -0.3
COc1ccccc1NC(=O)N1CCCCN2[C@H](CO)[C@H](c3ccc(C#Cc4ccccc4)cc3)[C@@H]2C1 | -16.0 | -0.4 | -4.4 | 25.1* | 0.7
COc1cccc(-c2ccc3c(c2)[C@@H]2[C@@H](CCN2C(=O)NC2CCCCC2)[C@H](CO)N3C)c1 | 24.1 | . | 22.0 | 1.0 | -1.5
C[C@@H]1CN([C@H](C)CO)C(=O)Cc2cc(NS(=O)(=O)c3cn(C)cn3)ccc2O[C@@H]1CN(C)Cc1ccc(C(=O)Nc2ccccc2N)cc1 | 0.6 | -0.4 | 4.1 | 0.0 | -1.9
COc1cccc(=O)c2c(C)n(CC(=O)c3ccccc3)c(C)c12 | -21.0 | 43.6* | -4.2 | 0.9 | -1.9
O=S(=O)(c1cccc(F)c1)N1[C@@H]2CNC[C@H]1C2c1ccc(-c2ccccc2)cc1 (stereo not given in full) | 23.1 | . | -2.8 | -4.5 | 3.4
CN(c1ccc(OCC(=O)NCc2cccnc2)cc1)S(=O)(=O)c1ccc(Cl)cc1 | -5.4 | 43.0* | 3.3 | 3.9 | 2.8
O=C(C[C@H]1C=C[C@H](NC(=O)c2ccncc2)[C@H](CO)O1)NCCc1ccncc1 | -10.3 | 0.0 | -0.2 | -2.2 | -0.6
C[C@H]1CN([C@@H](C)CO)C(=O)c2cccc(NC(=O)C3CC3)c2O[C@@H]1CN(C)C | -0.6 | -0.1 | 2.2 | 23.3* | -0.8
Cc1ccc(C(=O)Nc2cccc(C(F)(F)F)c2)cc1NC(=O)c1c[nH]c2cc(C(F)(F)F)ccc2c1=O | -14.2 | 44.0* | -2.0 | . | 5.2
Cc1cc(N2CCN(c3ccccc3)CC2)nc2ccccc12 | -2.7 | 0.1 | -0.3 | -0.9 | -1.5
O=C(Nc1ccccc1F)N[C@@H]1CC[C@H](CCNS(=O)(=O)c2ccccc2)O[C@H]1CO | 2.1 | 0.1 | -0.8 | -5.1 | 0.6
CN(C)CC#Cc1ccc([C@H]2[C@H]3CN(CC4CC4)CCCCN3[C@H]2CO)cc1 | 43.9 | 0.2 | 19.3 | 3.1 | 2.8
COC(=O)[C@H]1[C@H](CO)[C@H]2Cn3c(ccc(-c4ccncc4)c3=O)[C@H]2N1Cc1ccccc1F | -145.3 | 0.0 | -1.7 | -15.7 | 30.3*
COc1cccc(NC(=O)N(C)C[C@@H]2OCc3cnnn3CCCC(=O)N([C@@H](C)CO)C[C@H]2C)c1 | -8.2 | 0.2 | 3.5 | -5.8 | 11.2
